Among all 200,000 compounds or so, about 5,100 (2.5%) were called active. For the sample, actives were picked, then their nearest neighbours and some compounds at random. A number with no mark means an inactive call.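 How the source made its calls: active means activation above the screen-wide mean activation plus 3 SD (cut at about 130% in these data); inactive means the rest.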
experiment: potentiators of IFN-gamma driven STAT1 reporter – cell-based, HTS, luciferase reporter, primary screen (AID 932); settings: NIH 3T3 STAT1-luciferase reporter, luminescence, at 5.5 µM, hits give high values, 100% = IFN-gamma alone, no compound;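 further: raw ratio to IFN-gamma control signal so 100% means no change and 0% no light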

| SMILES | activation (% of control) |
| --- | --- |
| C=CCN(c1ccc(Cl)cc1)S(=O)(=O)c1cccc(C(=O)OCC(=O)N(C)C)c1 | 97.2% |
| S=C(Nc1cccc(Br)c1)N1CCn2cccc2C1c1cccnc1 (configuration not stated) | 90.5% |
| O=C(N/N=C/C=C/c1ccco1)c1cccs1 | 127% |
| Cc1occc1C(=O)Nc1nnc(C2CCCCC2)s1 | 107% |
| CC(C)Cc1cc(C(=O)NCCc2ccccc2)no1 | 130% (active) |
| CN(Cc1cccc2ncccc12)C(=O)CC1C(=O)NCCN1Cc1ccc(F)cc1 (configuration not stated) | 98.1% |
| C/C(=N/NC(=O)c1ccc(Br)o1)c1ccc(C)o1 | 112% |
| Cc1nc(Cl)c2oc3ccccc3c2n1 | 103% |
| CN1CCN(C(=O)/C(=C\c2ccc3c(c2)OCO3)NC(=O)c2cccs2)CC1 | 98.7% |
| COc1ccc(-c2csc(Nc3ccc(O)cc3)n2)cc1 | 110% |
| CCOC(=O)CCNC(=O)N1CCCC(C(=O)c2ccccc2SC)C1 (configuration not stated) | 92.5% |
| COCCNC(=O)C(OC(=O)c1cccs1)c1ccc(F)cc1 (configuration not stated) | 93.1% |
| COc1cccc(OC)c1C(=O)Nc1ccc(N2CCCCC2)cc1 | 103% |
| O=C(NCCC1=CCCCC1)c1ccc(Cl)c([N+](=O)[O-])c1 | 110% |
| COc1ccc(C)cc1NC(=O)CSc1nnc(CC(=O)Nc2ccccc2F)n1C | 92.1% |
| CC(=O)c1sc(NC(=O)c2ccc(C)cc2)nc1C | 161% (active) |
| COc1ccc(C(=O)Nc2ccc(S(=O)(=O)Nc3onc(C)c3C)cc2)cc1OC | 104% |
| Clc1cccc(N=C2NN=C(c3ccc4c(c3)OCCO4)CS2)c1 | 148% (active) |
| Nc1nc(SCC(=O)NCCN2CCOCC2)nc2sc3c(c12)CCC3 | 99.3% |
| COc1ccc(C=Nc2cccc3ncccc23)cc1 | 99.7% |
| COc1cccc(NC(=O)CN(C)C(C)C(=O)Nc2ccc(C#N)cc2)c1 (configuration not stated) | 90.8% |
| Cc1cc(C)nc(-n2ncc3c2CC(c2ccc(C(C)C)cc2)CC3=O)n1 (configuration not stated) | 104% |
| COc1cc(/C=N\Nc2ccc([N+](=O)[O-])cn2)ccc1OCC(=O)O | 98% |

| SMILES | activation (% of control) |
| --- | --- |
| CCOc1cc(NC(=S)NCc2ccco2)c(OCC)cc1NC(=O)c1ccco1 | 94.2% |
| CC[N+]1(CC)CC2=Cc3ccccc3CC2C1 (configuration not stated) | 106% |
| COc1ccc(-c2nc3n(c2Br)CCC3)cc1 | 131% (active) |
| CC(C)NC(=O)/C(C#N)=C\c1ccc(N(C)C)c(Br)c1 | 100% |
| CC(C)(C)NC(=O)NC(=O)COC(=O)Cc1ccc(Cl)cc1Cl | 103% |
| CC1(C)CC(=O)C/C(=N\NC(=O)c2cccs2)C1 | 101% |
| CCN(CC)CC(=O)Nc1sc2c(c1C(=O)c1ccccc1C)CCC2 | 100% |
| Cc1ccc(C2NC(C(=O)O)CS2)cc1 (configuration not stated) | 106% |
| C=CCn1c(COc2ccc(F)cc2)nnc1SCC(=O)Nc1cccc(S(N)(=O)=O)c1 | 97.8% |
| O=C(CSc1ccccc1)Nc1ccc(NC(=O)c2ccco2)cc1 | 109% |
| CCc1cc2c(=O)c(-c3nc4ccccc4n3C)c(CCCC(=O)O)oc2cc1OC(=O)C(C)(C)C | 90.5% |
| COc1ccccc1Cn1c(C)nnc1-c1cnn(C)c1N | 93.2% |
| CC(=O)COc1ccc2c(-c3ccccc3)cc(=O)oc2c1 | 109% |
| O=C(NCc1cccnc1)c1cccc(-c2cc3ccccc3oc2=O)c1 | 97.6% |
| CCOc1cc(/C=N/O)ccc1OCc1ccccc1F | 104% |
| COc1ccc(-c2csc(-c3cccs3)n2)cc1OC | 182% (active) |
| Cc1ccc(-n2nc(C)c(/C=N/NC(=O)c3cccs3)c2Cl)cc1 | 106% |
| O=C(CSc1nc2ccccc2[nH]1)c1cccs1 | 136% (active) |
| Cn1cccc1/C=C1\SC(=O)N(CC(=O)Nc2ccc(F)cc2)C1=O | 100% |
| Clc1ccc(Nc2nc(-c3cccs3)cs2)nc1 | 196% (active) |
| Cc1nc(N2CCOCC2)nc2c1CCCC2 | 98.4% |
| CCS(=O)(=O)n1nc(-c2ccc(OC)cc2)nc1SC | 112% |
| CCNc1nc(NC(C)C)nc(N2CC(=O)N(CC(=O)OCC)C2=N)n1 | 93.2% |

| SMILES | activation (% of control) |
| --- | --- |
| O=C(Nc1ccc2sc3ccccc3c(=O)c2c1)c1ccccc1Cl | 144% (active) |
| CC(C)c1ccc(NC(=O)NC2CCCCC2)cc1 | 180% (active) |
| Cc1ccc([N+](=O)[O-])c(OCCCNCC(C)O)c1 (configuration not stated) | 101% |
| COc1ccc(NC(=O)CN2C(=O)C(c3ccccc3)=NC23CCCCCC3)cc1OC | 104% |
| O=C(NCc1ccc2c(c1)OCO2)c1ccc(Cl)s1 | 99.1% |
| Cc1nonc1C1CCCN1Cc1nc(-c2ccc(F)cc2F)oc1C (configuration not stated) | 96% |
| COc1cccc2sc(Nc3nc(C)c(C(C)=O)s3)nc12 | 112% |
| O=C(CN1C(=O)c2cccc3cccc(c23)C1=O)N1CCCCC1 | 89.3% |
| O=C(CC12CC3CC(CC(C3)C1)C2)NCc1ccco1 | 97.2% |
| O=C(CSc1ccc(-c2cccs2)nn1)Nc1ccccc1F | 104% |
| O=C1c2ccccc2NC(c2ccc(-c3cccc(Cl)c3)o2)N1O (configuration not stated) | 132% (active) |
| Cc1ccccc1-c1nc(C#N)c(NCc2ccco2)o1 | 98.1% |
| Cc1cccc(N=Nc2c(C)[nH]n(-c3ccccc3)c2=O)c1 | 112% |
| COc1ccc(NC(=O)N2CCCC(c3nc(-c4ccc(F)cc4)no3)C2)cc1 (configuration not stated) | 102% |
| Cc1ccc(NN=C2C(=O)OC(C)(C)OC2=O)c(C)c1 | 132% (active) |
| CC(=O)c1sc(N/N=C/c2ccc(C(C)C)cc2)nc1C | 158% (active) |
| O=C(Nc1ccc2c(c1)CCC2)c1ccc(Br)s1 | 165% (active) |
| CC1COc2ccccc2N1C(=O)c1cccnc1Cl (configuration not stated) | 98.3% |
| C/C(=N\OC(=O)c1ccccc1)c1c(C)nc2cc(C)ccn12 | 99.5% |
| COc1ccc(/C=N/NC(=O)Nc2ccc3nsnc3c2)c(OC)c1 | 114% |
| CCOn1c(=O)c(=O)n(O)c2ccccc21 | 95.6% |

From PubChem BioAssay AID932 (The Scripps Research Institute Molecular Screening Center, 2007)
